# PubChem BioAssay AID1942 (Johns Hopkins Ion Channel Center, 2009)
# Hit rate of the full screen: of about 2,400 compounds, about 580 (24%) were called active. Not all results are given here. Values without a mark were called inactive.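 Rule for the calls: active = activity change at or above the mean plus 3 SD of buffer wells without dofetilide, per plate; inactive = the rest.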
# Molecular target: Potassium voltage-gated channel subfamily KQT member 2 (Rattus norvegicus) (UniProt O88943)
# Assay: rat KCNQ2 channel activation by compounds alone, confirmation, counter-screen for hERG block protector project, cell-based, CHO, FluxOR thallium flux (AID 1942);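 note: normalized value minus buffer-control mean plus three SD of buffer wells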
# Conditions: CHO-KCNQ2 cells, FluxOR thallium flux fluorescence; at 10 µM; stronger effect = higher value
# Potassium voltage-gated channel subfamily KQT member 2 (Rattus norvegicus), sequence (O88943 whole entry, looked up): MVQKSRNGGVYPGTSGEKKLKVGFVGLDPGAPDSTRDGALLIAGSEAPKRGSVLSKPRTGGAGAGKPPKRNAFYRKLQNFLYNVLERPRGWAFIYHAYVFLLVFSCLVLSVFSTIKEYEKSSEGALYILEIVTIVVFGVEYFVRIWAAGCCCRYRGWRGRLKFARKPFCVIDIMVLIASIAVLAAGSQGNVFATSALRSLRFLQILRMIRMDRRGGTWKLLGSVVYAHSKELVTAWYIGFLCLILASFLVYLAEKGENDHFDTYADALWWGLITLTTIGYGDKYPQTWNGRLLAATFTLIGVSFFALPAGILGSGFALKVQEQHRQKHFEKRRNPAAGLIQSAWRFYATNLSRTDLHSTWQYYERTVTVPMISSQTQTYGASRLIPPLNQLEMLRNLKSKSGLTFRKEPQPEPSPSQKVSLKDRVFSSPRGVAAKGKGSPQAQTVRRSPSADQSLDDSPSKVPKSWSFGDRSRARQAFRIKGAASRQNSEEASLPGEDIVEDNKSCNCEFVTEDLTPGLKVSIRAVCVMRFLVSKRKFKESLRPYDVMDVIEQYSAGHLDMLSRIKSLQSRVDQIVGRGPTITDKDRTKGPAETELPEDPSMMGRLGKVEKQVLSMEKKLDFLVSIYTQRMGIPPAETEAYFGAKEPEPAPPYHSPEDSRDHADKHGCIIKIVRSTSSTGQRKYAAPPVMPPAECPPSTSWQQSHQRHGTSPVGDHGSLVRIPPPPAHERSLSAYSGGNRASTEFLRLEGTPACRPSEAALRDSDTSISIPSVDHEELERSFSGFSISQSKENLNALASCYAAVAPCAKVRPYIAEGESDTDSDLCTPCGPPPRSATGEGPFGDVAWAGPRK
row,SMILES,"activity change, less the hit threshold"
1,COc1ccc(COC(=O)C2CCN(S(=O)(=O)c3cccs3)CC2)cc1,-20.1%
2,Cc1cccc2nc(-c3cccnc3)c(NCCC(C)C)n12,-51.2%
3,COc1ccc(NC(=O)c2ccc(COCC(F)(F)C(F)F)cc2)cc1,-19.7%
4,CC(NC(=O)CCCn1cc([N+](=O)[O-])cn1)c1ccccc1 (centres undefined),-27%
5,O=C(c1ccc(C(F)(F)F)cc1)C1CCCN(C(=O)CCc2ccncc2)C1 (centres undefined),-24.8%
6,CCOc1ccc(N)c(SSc2cc(OCC)ccc2N)c1,-17%
7,O=C(N/N=C/c1cc([N+](=O)[O-])ccc1O)c1ccc(COc2ccc3c(c2)CCC3)o1,-47.5%
8,CCSc1nnc(NC(=O)CC(C)C)s1,-11.1%
9,C[n+]1ccccc1/C=C/c1c(F)cccc1F,-10.9%
10,COC(=O)c1sccc1NS(=O)(=O)c1ccc(F)cc1F,-1.9%
11,O=C(NC(=S)Nc1nc(-c2ccc(Br)cc2)cs1)c1ccco1,-18.5%
12,Cc1csc(NC(=S)NC(=O)c2ccccc2)n1,7.2% (active)
13,COc1ccccc1NC(=S)N1CCCc2ccccc21,-23.2%
14,CC(C)(C)NC(=O)CN(C(=O)CS(=O)CC(=O)Nc1ccc(F)cc1)c1cccc(F)c1 (centres undefined),-11.2%
15,Cc1ccc(C(C)C)cc1S(=O)(=O)NC1CC(C)(C)NC(C)(C)C1,-26%
16,NS(=O)(=O)c1ccc(NC(=O)c2ccc(S(=O)(=O)N3CCc4ccccc43)cc2)cc1,-7.3%
17,COCC(=O)Nc1cc(C)cn(Cc2c(F)cccc2Cl)c1=O,-15.1%
18,CCOC(=O)NC(=O)/C(C#N)=N\Nc1ccc(Cl)cc1,-17.6%
19,O=C(NC(=S)Nc1cccc(C(F)(F)F)c1)c1csnn1,115% (active)
20,CCCCOC(=O)Cn1c2ccc(OC)cc2c2nc3ccccc3nc21,-3.3%
21,CCOc1ccc(NC(=O)C2C(C(=O)O)C3(Cl)C(Cl)=C(Cl)C2(Cl)C3(Cl)Cl)cc1 (centres undefined),-15.5%
22,Cc1ccc(C(C)C)c(OCc2n[nH]c(=S)o2)c1,10.8% (active)
23,COc1ccc(-c2c(C#N)c(SCC(=O)c3cc4ccccc4oc3=O)nc(C)c2C(=O)Nc2ccccc2)cc1,-11.8%
24,CC(C)(C)c1ccc(/C=C/C(=O)N2CCCCC2)cc1,5.1% (active)
25,Cn1c(O)c(N=NC(=S)Nc2ccccc2F)c2cc(S(=O)(=O)N3CCOCC3)ccc21,-19.7%
26,COCCNC(=O)C(c1ccc(C)o1)N(Cc1ccc(OC)cc1)C(=O)Cn1nnc2ccccc21 (centres undefined),19.1% (active)
27,O=C(CN1CCN(Cc2ccccc2)CC1)NCc1ccccc1Cl,-10.1%
28,CCOC(=O)CP(=O)(c1ccccc1)c1ccccc1,-20%
29,O=C(c1ccccc1)c1nccn1-c1ccc(Cl)nn1,-7.9%
